Experiment [1] in a line: qHTS assay for small molecules that induce genotoxicity in human embryonic kidney cells expressing luciferase-tagged ATAD5 (AID 651632). Further: nearly all actives have a fitted effect of over 15% in size. The gist of the method: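 Quantitative HTS in HEK293T expressing luciferase-tagged ATAD5, whose levels rise upon DNA damage. Exposure ran 16 hr at 37C and 5% CO2, with luminescence read 30 min after Amplite addition at room temperature.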

Experiment [2] in a line: qHTS assay for small molecule agonists of the p53 signaling pathway - cell viability (AID 651633; calls by dose curve; further: nearly all actives have a fitted effect of over 30% in size; further: potency means the concentration at half of the fitted maximal effect). The method in brief:
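p53RE-bla cells were treated with compound for 16 hours at 37 C. Cytotoxicity was then measured as CellTiter-Glo luminescence after 30 min at room temperature.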
Background: In qHTS, concentration-response curves come from the screen itself.

Experiment [3] in a line: qHTS assay for small molecules that induce genotoxicity in human embryonic kidney cells expressing luciferase-tagged ATAD5 - cell viability (AID 651634; calls by dose curve; further: nearly all actives have a fitted effect of over 25% in size; further: potency means the concentration at half of the fitted maximal effect). The method in brief: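 After 15.5 hr incubation with compound at 37C, 5% CO2, HEK293T ATAD5-luciferase cells received CellTiter-Fluor reagent; fluorescence intensity was quantified following 30 min at 37C.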
A short description of experiment [4]: qHTS assay for small molecule disruptors of the mitochondrial membrane potential - cell viability (AID 720634; calls by dose curve;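 further: human HepG2 liver cancer cells; series mostly up to about 83 µM; nearly all actives have a fitted effect of over 20% in size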). The method in brief:
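ATP-based luminescent viability readout (CellTiter-Glo, 30 min, room temperature) in HepG2 cells multiplexed with the m-MPI membrane potential dye; compound exposure lasted 1 hr at 37 C.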

Experiment [5] in a line: qHTS assay to test for compound auto fluorescence at 590 nm (red) in HepG2 cells (AID 720674). The method in brief:
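Fluorescence at 590 nm emission following 540 nm excitation was recorded from HepG2 wells one hour after compound transfer, with DMSO-only wells as vehicle and Rose Bengal sodium equivalency as the scale.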

A short description of experiment [6]: qHTS assay to test for compound auto fluorescence at 535 nm (green) in HepG2 cells (AID 720675).
Experiment [7] can be described thus: qHTS assay to test for compound auto fluorescence at 460 nm (blue) in HEK293 cells (AID 720678). The method in brief:
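HEK293 cells (2,000 per well, medium with 10% dialyzed FBS) attached for 4-5 hr at 37C, then received compound and stood overnight at 37C, 5% CO2. Blue fluorescence was read at Ex/Em 405/460 nm and expressed relative to triamterene.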

A short description of experiment [8]: qHTS assay to test for compound auto fluorescence at 590 nm (red) in HEK293 cells (AID 720679). The method in brief:
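HEK293 cells (2,000/well, medium with 10% dialyzed FBS) attached for 4-5 hr at 37C, received 23 nL compound and were incubated overnight at 37C, 5% CO2. Red fluorescence was then read at 540/590nm Ex/Em, referenced to Rose Bengal sodium.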

Experiment [9] in a line: qHTS assay to test for compound auto fluorescence at 535 nm (green) in HEK293 cells (AID 720680).
The nature of experiment [10]: qHTS assay to test for compound auto fluorescence at 535 nm (green) in HEK293 cell free culture (AID 720682). The method in brief: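 Green-label autofluorescence (485 nm excitation, 535 nm emission) measured on compound added to cell-free culture medium (DMEM, 10% FBS). Output is expressed relative to fluorescein.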
Experiment [11] can be described thus: qHTS assay to test for compound auto fluorescence at 590 nm (red) in HEK293 cell free culture (AID 720683). The method in brief:
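Cell-free wells of DMEM with 10% FBS received compound, and intrinsic fluorescence was read at excitation/emission 540/590 nm. Values expressed as equivalence to Rose Bengal sodium.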

Experiment [12] is described as follows: qHTS assay to test for compound auto fluorescence at 590 nm (red) in HepG2 cell free culture (AID 720684). The gist of the method:
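Auto fluorescence equivalency versus Rose Bengal sodium, red channel Ex/Em 540/590 nm; compounds in cell-free MEM/10% FBS; DMSO vehicle control.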

Experiment [13] in a line: qHTS assay to test for compound auto fluorescence at 460 nm (blue) in HepG2 cell free culture (AID 720685). The method in brief:
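Cell-free plates of MEM plus 10% FBS received 23 nL compound or DMSO vehicle; blue-channel (405/460 nm) intensity scored against triamterene as reference fluorophore.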

A short description of experiment [14]: qHTS assay to test for compound auto fluorescence at 535 nm (green) in HepG2 cell free culture (AID 720686).
The nature of experiment [15]: qHTS assay to test for compound auto fluorescence at 460 nm (blue) in HepG2 cells (AID 720687). The method in brief:
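HepG2 cells in MEM with 10% FBS, attached overnight at 37 C, were exposed to compound or DMSO for 1 hr at 37 C, 5% CO2. Blue fluorescence was read at 405/460 nm, with triamterene as reference fluorophore.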

Experiment [16] has as its target Glucocorticoid receptor (Homo sapiens) (UniProt P04150). Nature of the experiment: qHTS assay to identify small molecule agonists of the glucocorticoid receptor (GR) signaling pathway (AID 720691; active means well fitted activation curve with a large enough effect in the signal ratio in the repeat runs, not every such curve was filed as active; the % refers to the signal ratio). The gist of the method:
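Cells: GR-bla HeLa, endogenous GR with stably integrated GRE-beta-lactamase reporter. Treatment 18 h, 37 C, compounds delivered in DMSO. Detection via LiveBLAzer B/G FRET substrate, 2 h RT, fluorescence intensity.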

For experiment [17] the target is unchanged. Nature of the experiment: qHTS assay to identify small molecule antagonists of the glucocorticoid receptor (GR) signaling pathway (AID 720692; active means well fitted inhibition curve with a large enough effect in the signal ratio in the repeat runs, not every such curve was filed as active; the % refers to the signal ratio; further: potency means the concentration at half of the fitted maximal effect). The gist of the method: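 Quantitative HTS in antagonist format: HeLa cells expressing endogenous GR and a stably integrated GRE-bla reporter, stimulated with 5 nM dexamethasone (final) alongside test compounds for 18 h.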

The nature of experiment [18]: qHTS assay to test for compound auto fluorescence at 460 nm (blue) in HEK293 cell free culture (AID 720681). The gist of the method: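 Compounds were added to cell-free DMEM with 10% FBS and fluorescence read directly. The blue channel used 405 nm excitation and 460 nm emission, with triamterene as the reference fluorophore.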
Experiment [19] can be described thus: qHTS assay for small molecule disruptors of the mitochondrial membrane potential (AID 720635). Further: potency means the concentration at half of the fitted maximal effect. The method in brief:
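HepG2 cells exposed to compound 1 hr at 37C, then Mito-MPS dye 30 min. Ratio read of aggregate (540/590 nm) versus monomer (490/535 nm) fluorescence.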

Unmarked numbers belong to inactive results. Records with an inconclusive call do not appear. The source made the active and inactive calls. Unless noted, the call rests on the fitted dose curve; in most records, active means well fitted curve in the direction sought with a large enough effect in the repeat runs; inconclusive means weak or mixed curves; inactive means no such curve, though single readings can be large; an effect the other way counts as inactive or inconclusive.
On the % scale 0 is the no-effect control and ±100 the full control effect.

Glucocorticoid receptor (Homo sapiens), sequence (P04150 whole entry, looked up): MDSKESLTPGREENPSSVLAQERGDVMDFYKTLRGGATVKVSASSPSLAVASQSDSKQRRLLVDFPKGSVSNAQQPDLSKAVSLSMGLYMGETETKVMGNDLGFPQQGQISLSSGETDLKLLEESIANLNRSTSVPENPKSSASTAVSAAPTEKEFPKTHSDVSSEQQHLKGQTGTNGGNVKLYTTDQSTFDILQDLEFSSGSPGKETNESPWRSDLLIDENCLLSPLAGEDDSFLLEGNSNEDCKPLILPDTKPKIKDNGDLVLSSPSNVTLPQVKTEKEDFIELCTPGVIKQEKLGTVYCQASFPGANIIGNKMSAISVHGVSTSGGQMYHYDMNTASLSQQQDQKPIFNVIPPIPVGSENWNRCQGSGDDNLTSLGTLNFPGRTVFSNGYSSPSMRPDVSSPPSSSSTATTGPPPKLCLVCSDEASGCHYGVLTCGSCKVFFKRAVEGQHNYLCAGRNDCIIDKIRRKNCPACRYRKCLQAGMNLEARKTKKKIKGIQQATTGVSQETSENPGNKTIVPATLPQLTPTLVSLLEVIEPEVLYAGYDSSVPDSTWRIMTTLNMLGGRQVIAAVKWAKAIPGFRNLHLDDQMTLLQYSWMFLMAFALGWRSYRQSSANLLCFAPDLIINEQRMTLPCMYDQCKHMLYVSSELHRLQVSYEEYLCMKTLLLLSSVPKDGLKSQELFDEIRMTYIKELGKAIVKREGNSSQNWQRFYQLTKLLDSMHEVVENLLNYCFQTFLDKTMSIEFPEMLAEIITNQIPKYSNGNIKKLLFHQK

As for `C=C(C)C(=O)OCCOc1ccccc1`, the Potency result in experiment [1], in experiment [2], in experiment [3], in experiment [4], in experiment [7] and in experiment [13] was “inactive” throughout. Besides, the Potency result in experiment [15], in experiment [16] and in [17] was “inactive” each time. In addition, the outcome in [5], in experiment [6], in [8], in [9], in experiment [10] and in [11] was inactive. Moreover, the call in [12] and in experiment [14] was inactive.

As for `CN1CCN(C2=Nc3cc(Cl)ccc3Nc3ccccc32)CC1`, the Potency entry in [1], in experiment [2], in [4], in experiment [7], in experiment [18] and in experiment [13] was “inactive” in each case. The Potency result in experiment [16] is “inactive”. In addition, the compound was called inactive in experiment [6], in experiment [8], in experiment [9], in experiment [10], in experiment [11] and in experiment [12]. In addition, the call in [14] was inactive.

With `CC(Cc1cccc(C(F)(F)F)c1)NCCOC(=O)c1ccccc1` (stereo not given), the Potency entry in [1], in [4], in experiment [18], in experiment [13] and in experiment [16] was “inactive” throughout. For the same compound, the compound was classed as inactive in [5], in [6], in [8], in experiment [10], in experiment [11] and in experiment [14].

For `CN1CCC[C@@H]1c1cccnc1`, the Potency result in experiment [1], in experiment [3], in [4], in [19], in experiment [18] and in [13] was “inactive” each time. Besides, the Potency result in experiment [15] was “inactive”. The call in experiment [5], in experiment [6], in [8], in [9], in experiment [10] and in [11] was inactive. Moreover, the call in experiment [12] and in experiment [14] was inactive.

Take `C=C(C)C(=O)OCCN(C)C`: the Potency entry in [1], in experiment [2], in experiment [3], in [7], in experiment [18] and in experiment [13] was “inactive” each time. In addition, in [15], the Potency entry is “inactive”. Moreover, the compound was called inactive in experiment [6], in [8], in experiment [11], in [12] and in experiment [14].

`OC(CCN1CCCCC1)(c1ccccc1)C1CCCCC1` (stereo not given): the Potency result in experiment [1], in experiment [3], in experiment [4], in experiment [7], in experiment [18] and in experiment [13] was “inactive” throughout. For the same compound, the Potency entry in experiment [15] is “inactive”. Also, the compound was called inactive in experiment [5], in experiment [6], in [8], in experiment [9], in experiment [10] and in [11]. In addition, the compound was called inactive in [12] and in experiment [14].

Take `CN(C)CC/C=C1\c2ccccc2COc2ccccc21`: the Potency entry in experiment [2], in [3], in [4], in experiment [18], in experiment [13] and in [15] was “inactive” each time. Further, in [16], the Potency entry was “inactive”. The compound was called inactive in experiment [5], in experiment [6], in experiment [9], in experiment [10], in [11] and in experiment [12]. The result in experiment [14] was inactive.

For `Cc1nc2ccccc2n1Cc1ccc(Cl)cc1`, the Potency entry in experiment [1], in [3], in experiment [7], in experiment [18], in experiment [13] and in experiment [15] was “inactive” in each case. Moreover, the Potency result in experiment [16] is “inactive”. Moreover, the call in experiment [5], in [6], in experiment [8], in experiment [9], in [10] and in [11] was inactive. Further, the compound was classed as inactive in [12] and in [14].

Turning to `CCOC(=O)C1=C(C)NC(C)=C(C(=O)OC)C1c1cccc([N+](=O)[O-])c1` (stereo not given), the Potency result in experiment [1], in experiment [2], in experiment [7], in experiment [13] and in experiment [15] was “inactive” each time. Further, the Potency in experiment [19] was 26.6 µM (active). The outcome in experiment [5], in [6], in experiment [10], in [11], in [12] and in [14] was inactive.

Consider `CCCCCOC(=O)c1ccc(O)cc1`, for which the Potency entry in [2], in experiment [7], in experiment [18], in experiment [13], in experiment [15] and in [16] was “inactive” throughout. In [19], the Potency was 6.94 µM (active). For the same compound, the outcome in experiment [6], in experiment [8], in experiment [9], in experiment [11] and in [14] was inactive.

As for `C=CC(=O)OCC(C)OCC(C)OCC(C)OC(=O)C=C` (stereo not given), the Potency in experiment [2] is 24.3 µM (active); in experiment [17], 43.6 µM (active). Further, the Potency result in [4], in experiment [7], in experiment [18], in [13], in experiment [15] and in experiment [16] was “inactive” each time. Moreover, the compound was classed as inactive in experiment [5], in experiment [6], in [8], in experiment [9], in [10] and in experiment [11]. Further, in experiment [14], the compound was classed as inactive.

For the compound `Cc1cc(C)c(S(=O)(=O)O)cc1N=Nc1cc(S(=O)(=O)O)c2ccccc2c1O`, the Potency entry in experiment [1], in [2], in experiment [4], in experiment [7], in experiment [18] and in [13] was “inactive” throughout. Also, in [3], the Potency was 48.6 µM (active). The result in experiment [6], in [8], in [9], in experiment [10], in experiment [11] and in [12] was inactive. In addition, the outcome in experiment [14] was inactive.

As to `O=C(Nc1ccccc1)OCC(CN1CCCCC1)OC(=O)Nc1ccccc1` (stereo not given), the Potency entry in experiment [1], in [3], in [16] and in experiment [17] was “inactive” each time. For the same compound, the fluorescence, % of fluorescein control was 0.0386% [at 18.6 µM] in experiment [6] and 0.0354% [at 18.6 µM] in experiment [14]. In addition, the fluorescence, % of triamterene in experiment [7] was 0.0079% [at 18.6 µM]. Moreover, the fluorescence, % of fluorescent control in experiment [8] is 0.0612% [at 18.6 µM]; in [18], -0.0858% [at 18.6 µM]; in experiment [11], 0.0296% [at 18.6 µM]; in [13], -0.044% [at 18.6 µM]; in experiment [15], -0.0488% [at 18.6 µM]. The fluorescence, % of fluorescein in experiment [9] is 0.0795% [at 18.6 µM]. The activity change in experiment [10] is 0.0431% [at 18.6 µM]. For the same compound, in [12], the fluorescence, % of Rose Bengal is 0.0349% [at 18.6 µM].

For the compound `Cc1ccc(O)c([C@H](CCN(C(C)C)C(C)C)c2ccccc2)c1`, the Potency entry in experiment [1], in experiment [2], in experiment [4], in experiment [7], in [18] and in experiment [13] was “inactive” in each case. The Potency result in [16] was “inactive”. In addition, the result in experiment [6], in experiment [8], in experiment [9], in experiment [10], in experiment [11] and in [12] was inactive. Also, the compound was classed as inactive in experiment [14].

Source of the values: PubChem BioAssay (Tox21).
